In the supplement of paper PMC9694430:

Legend:
Experiment in all cases: thermal shift delta Tm vs DMSO control; higher = stronger stabilization (binding)
Conditions in all cases: 12.5 µM; protein concentration 2 µM
LOC_OS01G01410-cb001 = system: LOC_OS01G01410-cb001
How it was run: (§1)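 Purified, E. coli-expressed rice kinase domain constructs were tested by differential scanning fluorimetry in 96-well plates: 19.5 μl of 2 μM kinase in 100 mM potassium phosphate pH 7.5, 150 mM NaCl, 10% glycerol, 5 × SYPRO Orange, plus compound in DMSO. Fluorescence was read from 25°C to 95°C at 0.05°C/s. Melting temperatures came from Boltzmann fits, and the shift is the triplicate mean relative to protein with DMSO alone.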

LOC_OS01G02750-cb003 = system: LOC_OS01G02750-cb003
How it was run: as §1

LOC_OS01G10900-cb004 = system: LOC_OS01G10900-cb004
How it was run: as §1

LOC_OS01G13800-cb001 = system: LOC_OS01G13800-cb001
How it was run: as §1

LOC_OS01G14860-cb001 = system: LOC_OS01G14860-cb001
How it was run: as §1

LOC_OS01G21960-cb002 = system: LOC_OS01G21960-cb002
How it was run: as §1

LOC_OS01G39600-cb002 = system: LOC_OS01G39600-cb002
How it was run: as §1

LOC_OS01G48390-cb002 = system: LOC_OS01G48390-cb002
How it was run: as §1

LOC_OS01G51400-cb002 = system: LOC_OS01G51400-cb002
How it was run: as §1

LOC_OS01G52050-cb004 = system: T1, LOC_OS01G52050-cb004
T1 sequence (whole entry): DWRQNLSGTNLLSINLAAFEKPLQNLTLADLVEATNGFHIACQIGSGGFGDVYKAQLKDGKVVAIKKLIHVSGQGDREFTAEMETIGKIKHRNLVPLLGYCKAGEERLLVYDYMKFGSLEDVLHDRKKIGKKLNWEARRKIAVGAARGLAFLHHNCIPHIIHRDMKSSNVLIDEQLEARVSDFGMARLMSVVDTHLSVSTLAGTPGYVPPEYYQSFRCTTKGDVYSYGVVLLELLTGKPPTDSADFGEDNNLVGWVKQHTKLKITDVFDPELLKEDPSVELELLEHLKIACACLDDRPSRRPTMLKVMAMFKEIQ
How it was run: as §1

LOC_OS01G57100-cb003 = system: LOC_OS01G57100-cb003
How it was run: as §1

LOC_OS01G60330-cb001 = system: LOC_OS01G60330-cb001
How it was run: as §1

LOC_OS01G60700-cb002 = system: LOC_OS01G60700-cb002
How it was run: as §1

LOC_OS01G63280-cb003 = system: LOC_OS01G63280-cb003
How it was run: as §1

LOC_OS01G67340-cb003 = system: LOC_OS01G67340-cb003
How it was run: as §1

LOC_OS01G70970-cb002 = system: LOC_OS01G70970-cb002
How it was run: as §1

LOC_OS02G07810-cb001 = system: LOC_OS02G07810-cb001
How it was run: as §1

LOC_OS02G08530-cb003 = system: LOC_OS02G08530-cb003
How it was run: as §1

LOC_OS02G14120-cb001 = system: LOC_OS02G14120-cb001
How it was run: as §1

LOC_OS02G17970-cb001 = system: LOC_OS02G17970-cb001
How it was run: as §1

Row | Compound | thermal shift delta Tm (LOC_OS01G01410-cb001) | thermal shift delta Tm (LOC_OS01G02750-cb003) | thermal shift delta Tm (LOC_OS01G10900-cb004) | thermal shift delta Tm (LOC_OS01G13800-cb001) | thermal shift delta Tm (LOC_OS01G14860-cb001) | thermal shift delta Tm (LOC_OS01G21960-cb002) | thermal shift delta Tm (LOC_OS01G39600-cb002) | thermal shift delta Tm (LOC_OS01G48390-cb002) | thermal shift delta Tm (LOC_OS01G51400-cb002) | thermal shift delta Tm (LOC_OS01G52050-cb004) | thermal shift delta Tm (LOC_OS01G57100-cb003) | thermal shift delta Tm (LOC_OS01G60330-cb001) | thermal shift delta Tm (LOC_OS01G60700-cb002) | thermal shift delta Tm (LOC_OS01G63280-cb003) | thermal shift delta Tm (LOC_OS01G67340-cb003) | thermal shift delta Tm (LOC_OS01G70970-cb002) | thermal shift delta Tm (LOC_OS02G07810-cb001) | thermal shift delta Tm (LOC_OS02G08530-cb003) | thermal shift delta Tm (LOC_OS02G14120-cb001) | thermal shift delta Tm (LOC_OS02G17970-cb001)
1 | CCCCOc1c(C(=O)c2c(F)cc(C)cc2F)c[nH]c2nncc1-2 | 1.01 °C | 0.64 °C | 1.09 °C | 0.41 °C | 2.54 °C | 1.36 °C | 0.07 °C | 0.94 °C | 0 °C | 0.38 °C | 0.94 °C | 0.86 °C | -0.01 °C | 0.42 °C | 1.31 °C | 0.23 °C | 0.81 °C | 0.56 °C | 1.75 °C | 0.7 °C
2 | COc1ccc2c(Oc3ccc(NC(=O)c4c(C)n(CC(C)(C)O)n(-c5ccccc5)c4=O)nc3)ccnc2c1 | 0.36 °C | 1.62 °C | 0.28 °C | -0.07 °C | 1.58 °C | 0.62 °C | -0.29 °C | 0.51 °C | 0.18 °C | 1.2 °C | 1.79 °C | 0.76 °C | 0.86 °C | 1.14 °C | 0.79 °C | 0.65 °C | 1.3 °C | 0.98 °C | 5.4 °C | 0.76 °C
3 | Cc1csc(-c2nnc(Nc3ccc(Oc4ncccc4-c4ccnc(N)n4)cc3)c3ccccc23)c1 | 1.65 °C | 0.49 °C | 0.46 °C | 0.28 °C | 0.97 °C | 1.99 °C | 1.72 °C | 1.04 °C | 0.22 °C | 1.54 °C | 2.43 °C | -0.58 °C | 0.56 °C | 14 °C | 0.96 °C | 0.74 °C | 1.36 °C | 4.38 °C | 3.75 °C | 1.17 °C
4 | C[C@@]1(C(=O)Nc2ccc(F)nc2)CCCN1c1nc(Nc2cc(C3CC3)n[nH]2)c2cccn2n1 | 1.85 °C | 3.65 °C | 0.11 °C | 0.04 °C | 3.52 °C | 0.38 °C | 4.9 °C | 1.12 °C | 0.67 °C | 0.49 °C | 0.92 °C | -2.64 °C | 0.85 °C | 0.6 °C | -0.49 °C | 1.02 °C | 1.05 °C | 0.71 °C | 8.77 °C | 0.26 °C
5 | O=C(O)[C@]1(Cc2cccc(Nc3nccs3)n2)CC[C@@H](Oc2cccc(Cl)c2F)CC1 | 1.81 °C | 1.68 °C | 3.48 °C | -1.25 °C | 5.16 °C | 1 °C | 2.55 °C | 3.01 °C | -0.7 °C | 13.5 °C | 5.7 °C | 1.72 °C | -1.18 °C | 0.43 °C | 3.34 °C | 9.45 °C | 0.53 °C | 5.62 °C | 13.5 °C | 0.24 °C
6 | C=CC(=O)Nc1ccc(CN2C(=O)N(c3cc(OC)cc(OC)c3)Cc3cnc(Nc4ccc(N5CCN(C)CC5)cc4)nc32)cc1 | 1.43 °C | 1.19 °C | 4.79 °C | 0.56 °C | 0.97 °C | 1.74 °C | -0.73 °C | 4.57 °C | 0.02 °C | 0.08 °C | 3.1 °C | 0.63 °C | 2.43 °C | 0.9 °C | 0.61 °C | 1.17 °C | 1.48 °C | 1.77 °C | 2.28 °C | 1.39 °C
7 | O=C(NC[C@H](O)CO)c1ccncc1Nc1ccc(I)cc1F | 0.13 °C | 0.07 °C | 1.79 °C | 0.34 °C | 0.16 °C | 0.66 °C | -0.15 °C | 0.13 °C | -0.03 °C | 0.02 °C | 0.55 °C | 0.48 °C | 0.44 °C | 0.1 °C | -0.19 °C | 0.16 °C | 0.72 °C | 0.65 °C | -0.42 °C | 0.32 °C
